For part of these data: Results with a measured potency or affinity are listed apart.

The values that follow come from ChEMBL document CHEMBL4296182, “CO-ADD screening of NIH NCI Diversity Set V”.

Test [1] concerns Staphylococcus aureus. In words: Antibacterial activity against Staphylococcus aureus MRSA ATCC 43300 (CO-ADD:GP_020); MIC in CAMBH media using NBS plates, by Resazurin F(560/590). Format: functional. The following applies: Concentration 20 uM, ASSAY_TEST Inhibition of Bacterial Growth, detection method Resazurin, Fluorescence (ex560/em590), MEDIA CAMHB, plate type 384well, CORNING #3640, time 18 hr. In general terms: Resazurin is reduced to fluorescent resorufin, in cell work by metabolically active cells.

For test [2], the system named is Acinetobacter baumannii. In words: Antibacterial activity against Acinetobacter baumannii ATCC 19606 (CO-ADD:GN_034); MIC in CAMBH media using NBS plates, by Resazurin F(560/590). Format: functional. The conditions noted are these: Concentration 20 uM, ASSAY_TEST Inhibition of Bacterial Growth, detection method Resazurin, Fluorescence (ex560/em590), MEDIA CAMHB, plate type 384well, CORNING #3640, time 18 hr.

Test [3] deals with Escherichia coli. Kind of test: Antibacterial activity against Escherichia coli ATCC 25922 (CO-ADD:GN_001); MIC in CAMBH media using NBS plates, by Resazurin F(560/590). The format is functional. The conditions noted are these: Concentration 20 uM, ASSAY_TEST Inhibition of Bacterial Growth, detection method Resazurin, Fluorescence (ex560/em590), MEDIA CAMHB, plate type 384well, CORNING #3640, time 18 hr.

The test system of test [4] is Klebsiella pneumoniae. The following applies: Concentration 20 uM; ASSAY_TEST Inhibition of Bacterial Growth; detection method Absorption (OD600); MEDIA CAMHB; plate type 384well; NBS; CORNING #3640; time 18 hr.
In test [5] the test system is Candida albicans. The conditions noted are these: 20 µM.
The test system of test [6] is Cryptococcus neoformans. The conditions noted are these: Concentration 20 uM; ASSAY_TEST Inhibition of Fungal Growth; detection method Resazurin; Absorption (OD600-OD570); plate type 384well; NBS; CORNING #3640.

The term Inhibition denotes the relative decrease from the control value, in per cent. As for `O=[N+]([O-])c1ccc(NN=C(c2ccccc2)c2ccccc2)nc1`, the Inhibition is 5.39% in test [1]; -2.58% in test [2]; 13.19% in test [3]; 5.05% in test [4]; 3.51% in test [5]; -2.84% in test [6].
`COC(=O)Nc1csc2c1NC(=O)CCCC2`: the Inhibition in test [1] was 9.05%; in test [2], -9.14%; in test [3], 10.25%; in test [4] it was 10.74%; in test [5] it was 1.85%; in test [6] it was -7.13%.
Consider `CN1CCN(C2=NCCO2)CC1`, for which the Inhibition in test [1] is 4.85%; in test [2], -15.45%; in test [3], 15.25%; in test [4], 13.16%; in test [5], 3.03%; in test [6], 6.31%.
On to `O=C(O)CCNC1CCCCC1`, for which the Inhibition in test [1] was 7.12%; in test [2], -7.34%; in test [3] it was 6.52%; in test [4], 12.82%; in test [5], 3.1%; in test [6] it was -1.65%.
Consider `Cc1ccc(C(C)C)cc1NC(=O)Nc1ccc([N+](=O)[O-])cc1`, for which the Inhibition was 19.7% in test [1]; 7.88% in test [2]; -5.77% in test [3]; 22.27% in test [4]; 8.72% in test [5]; -7.56% in test [6].
On to `NS(=O)(=O)c1cc2c(cc1Cl)NC(CC1CCCC1)NS2(=O)=O` (configuration not stated) [CYCLOPENTHIAZIDE], for which the Inhibition in test [1] was 1.39%; in test [2], 8.9%; in test [3], -12.38%; in test [4], 7.07%; in test [5], 3.92%; in test [6] it was 5.84%.
As to `C#Cc1cccc(NC(=O)c2ccc(Cl)cc2Cl)c1`, the Inhibition in test [1] was 1.84%; in test [2] it was -16.25%; in test [3] it was 7.38%; in test [4] it was 6.81%; in test [5] it was 7.69%; in test [6] it was -7.06%.
With `C(=C\c1ccccn1)/c1ccccn1`, the Inhibition in test [1] was -7.74%; in test [2], -5.17%; in test [3], -19.26%; in test [4], 9.47%; in test [5] it was 4.3%; in test [6], 26.47%.
Consider `O=C1NCN(CCO)CN1`, for which the Inhibition in test [1] is 3.46%; in test [2], -3.91%; in test [3], 8.55%; in test [4], 4.75%; in test [5], 0.72%; in test [6] it was -3.9%.
On to `Cc1ccc(C)c(C(=O)CCC(=O)O)c1`, for which the Inhibition is 9.56% in test [1]; 8.73% in test [2]; 0.68% in test [3]; 19.18% in test [4]; 8% in test [5]; -5.46% in test [6].
In the case of `Cc1ccc([N+](=O)[O-])cc1NC(=O)Nc1cccc(F)c1`, the Inhibition in test [1] was 33.45%; in test [2], -10.69%; in test [3], 8.59%; in test [4], 12.62%; in test [5], 18.3%; in test [6], -9.48%.
Consider `Nc1nc(=S)ss1`, for which the Inhibition in test [1] was 5.79%; in test [2] it was -17.7%; in test [3], 2.29%; in test [4], 13.54%; in test [5], 3.85%; in test [6], -5.25%.
Take `COc1ccc(/C=C2/CCOC2=O)cc1`: the Inhibition in test [1] was -2.28%; in test [2] it was -9.37%; in test [3], 12.04%; in test [4], 6.07%; in test [5], 3.59%; in test [6], -15.8%.
`c1ccc(-n2c3ccccc3c3ccccc32)cc1`: the Inhibition was 0.65% in test [1]; -3.58% in test [2]; 6.48% in test [3]; 0.88% in test [4]; 5.95% in test [5]; 11.23% in test [6].
For `Cc1nc([C@H]2CC[C@H]3[C@@H]4CCC5=CC(=O)CC[C@]5(C)[C@H]4CC[C@]23C)cs1`, the Inhibition in test [1] is 4.31%; in test [2] it was 15.21%; in test [3], 6.81%; in test [4], 9.22%; in test [5] it was 2.4%; in test [6], -7.32%.
As to `CC(=O)NCCCOc1ccc([N+](=O)[O-])cc1Cl`, the Inhibition in test [1] was 3.67%; in test [2] it was -1.89%; in test [3], 11.85%; in test [4], 3.56%; in test [5], 0.9%; in test [6] it was -4.3%.
Take `CCS(=O)(=O)C1C(=O)N(C)C(S(=O)(=O)CC)C(=O)N1C` (configuration not stated): the Inhibition in test [1] is 23.63%; in test [2] it was 9.14%; in test [3], 3.65%; in test [4], 7.03%; in test [5] it was 1.37%; in test [6], -11.73%.
Turning to `COc1ccc2nc3cc(Cl)ccc3c(Nc3cc(C(C)C)c(O)cc3C)c2c1`, the Inhibition is 18.28% in test [1]; -16.67% in test [2]; 18.01% in test [3]; 9.53% in test [4]; -0.84% in test [5]; -12.42% in test [6].
Take `CCOC(=O)C1CC(=O)c2cc(OC)c(OC)cc2C1` (configuration not stated): the Inhibition in test [1] is -2.55%; in test [2] it was 9.78%; in test [3] it was 7.27%; in test [4] it was 13.25%; in test [5] it was 3.32%; in test [6], -12.53%.
On to `O=C1NCCc2c1[nH]c1ccccc21`, for which the Inhibition in test [1] is -13.58%; in test [2] it was -2.97%; in test [3], -11.15%; in test [4] it was 6.5%; in test [5] it was 2.99%; in test [6] it was -7.2%.
In the case of `Cc1cc(NC(=O)c2ccccc2)nc(C)n1`, the Inhibition was 8.84% in test [1]; -8.03% in test [2]; 12.79% in test [3]; 3.38% in test [4]; 0.88% in test [5]; -15.88% in test [6].
Turning to `Cc1c(C#N)c2n(c1C)CCCC(=O)N2`, the Inhibition in test [1] came out at 39.05%; in test [2], 3.89%; in test [3], 19.57%; in test [4], 7.55%; in test [5] it was 10.6%; in test [6], 5.76%.
For the compound `Cc1c(O)cnc2nn(-c3ccccc3)c(=N)n12`, the Inhibition was 11.23% in test [1]; 10.25% in test [2]; 2.75% in test [3]; 9.94% in test [4]; 3.98% in test [5]; -5.13% in test [6].
Regarding `CCOc1ccc(/C=C2\CCc3ccccc3C2=O)cc1`, the Inhibition in test [1] is -3.91%; in test [2] it was -2.84%; in test [3], -2.65%; in test [4], 4.93%; in test [5] it was 5.43%; in test [6] it was -7.99%.
Turning to `CCOC(=O)/C=C/c1ccc(C(=O)OCC)[nH]1`, the Inhibition turned out to be 42.73% in test [1]; 10.2% in test [2]; 20.38% in test [3]; 8.24% in test [4]; 7.12% in test [5]; 8.93% in test [6].
Take `CCOC(=O)c1cnn2c(SC)ncnc12`: the Inhibition in test [1] is 10.61%; in test [2], 5.37%; in test [3], -2.6%; in test [4], 12.61%; in test [5], 5.51%; in test [6], -8.81%.
As to `O=C(c1ccccc1)c1ccccc1C(=O)c1ccccc1`, the Inhibition in test [1] was 16.85%; in test [2], 12.71%; in test [3], 4.94%; in test [4] it was 16.03%; in test [5], 2.49%; in test [6], -5.73%.
Consider `COc1cc2c(O)cc(C(=O)O)c(-c3cc(OC)c(OC)c(OC)c3)c2cc1OC`, for which the Inhibition is 5.82% in test [1]; -7.99% in test [2]; 8.13% in test [3]; 8.82% in test [4]; -0.33% in test [5]; -9.59% in test [6].
With `CCCCSc1cc(C)nc(N)n1`, the Inhibition in test [1] was 19.18%; in test [2], -7.66%; in test [3], 11.54%; in test [4] it was 4.75%; in test [5], 1.09%; in test [6] it was -5.9%.
For `CCCCCc1cccnc1`, the Inhibition in test [1] was 1.69%; in test [2], -4.62%; in test [3], 11.47%; in test [4] it was 10.71%; in test [5], 2.3%; in test [6], -0.18%.
Turning to `CC(OC(=O)Nc1cccc(Cl)c1)C(=O)O` (configuration not stated), the Inhibition was 8.5% in test [1]; 9.43% in test [2]; 16.3% in test [3]; 7.75% in test [4]; -1.51% in test [5]; -11.24% in test [6].
Turning to `CCC(C)NC(=O)CC(C)C` (configuration not stated), the Inhibition in test [1] is 6.08%; in test [2], -12.68%; in test [3], 19.94%; in test [4] it was 15.35%; in test [5], -0.68%; in test [6] it was -12.52%.
`C=CCNc1ncnc2sc(SC)nc12`: the Inhibition in test [1] was -6.85%; in test [2] it was 14.45%; in test [3], 5.94%; in test [4] it was 7.44%; in test [5], 10.1%; in test [6], -10.12%.
For the compound `c1ccc2c(c1)Nc1ccncc1S2`, the Inhibition is 6.69% in test [1]; -7.03% in test [2]; 3.1% in test [3]; 3.6% in test [4]; 2.27% in test [5]; -9.93% in test [6].
Take `O=C(O)c1ccccc1-c1ccccc1C(=O)Nc1ccc2oc(=O)c3ccccc3c2c1`: the Inhibition in test [1] was 4.75%; in test [2], -2.77%; in test [3], -0.87%; in test [4], 11.43%; in test [5] it was 17.8%; in test [6], -3.99%.
Regarding `CCOC(=O)c1c(O)cc(C)nc1O`, the Inhibition in test [1] was 3.86%; in test [2] it was -15.92%; in test [3] it was 14.23%; in test [4] it was 12.49%; in test [5] it was 3.14%; in test [6] it was 13.8%.
For `N#C/C(=C\c1ccc[nH]1)C(=O)c1ccccc1`, the Inhibition in test [1] was 9.96%; in test [2], 7.21%; in test [3], 0.79%; in test [4], 8.89%; in test [5] it was 10.3%; in test [6], -7.32%.
